# MITF primary: blocks human microphthalmia-associated transcription factor | O75030 | AlphaScreen MITF homodimerization, bead proximity signal | inhibition, % at 2.6 µM | hit rate 0.91% among 650,000; in the data active means inhibition above about 50%
# Target sequence (O75030 whole entry, looked up): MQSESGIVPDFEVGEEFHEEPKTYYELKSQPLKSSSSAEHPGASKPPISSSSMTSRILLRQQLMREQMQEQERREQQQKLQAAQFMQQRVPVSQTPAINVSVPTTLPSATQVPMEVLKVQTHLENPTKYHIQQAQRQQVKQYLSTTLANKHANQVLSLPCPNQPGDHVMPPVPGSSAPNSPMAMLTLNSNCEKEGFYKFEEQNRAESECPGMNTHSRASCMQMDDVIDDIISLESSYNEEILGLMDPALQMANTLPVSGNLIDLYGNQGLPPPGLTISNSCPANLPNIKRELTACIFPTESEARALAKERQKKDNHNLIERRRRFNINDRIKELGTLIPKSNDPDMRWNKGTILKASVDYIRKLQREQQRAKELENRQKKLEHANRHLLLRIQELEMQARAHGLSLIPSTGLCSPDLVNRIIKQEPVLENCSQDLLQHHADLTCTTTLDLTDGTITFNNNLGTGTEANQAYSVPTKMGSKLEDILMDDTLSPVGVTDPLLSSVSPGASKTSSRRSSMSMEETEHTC
# TEAD-YAP block: TEAD-YAP interaction inhibition | hit rate 1.4% among 640,000 | inhibition, % at 9.12 µM | HEK-TIYL cells, TEAD-Gal4/YAP UAS-luciferase luminescence; in the data active means inhibition above about 32%
# FBW7 activator: activators of human E3 ligase FBW7. Q969H0. AlphaScreen FBW7–phospho-cyclin E peptide binding, activator screen. normalized activity (activation), % at 26.1 µM. hit rate 0.13% among 650,000. AID 1259310; in the data active means normalized activity above about 1.9%;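 further: purified mutant Fbw7 with reduced substrate affinity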
# GPR151 activ: activates the human receptor GPR151 | PathHunter beta-arrestin GPR151 cells, luminescence | AID 1508602 | activation, % at 11.2 µM | Q8TDV0 | hit rate 1% among 650,000; in the data active means activation above about 4.9%
# Hits are given with their value; n = inactive. Most compounds without a hit are left out; they make up all but 3.5% or so of the library.
SMILES,MITF primary,TEAD-YAP block,FBW7 activator,GPR151 activ
CCCCC(=O)Nc1sc2c(c1C#N)CCN(C(C)=O)C2,n,42.6,n,n
CCOc1cccc(C2CC(c3cccc(OC)c3)=NC(c3cc(OC)ccc3OC)N2)c1O (centres undefined),n,n,n,n
Fc1cccc(F)c1CN1CCOCC1,n,n,n,n
O=C(Nc1ccc(Oc2ccccc2)cc1)c1ccc(F)c(S(=O)(=O)NC2CCCCCC2)c1,n,50,n,n
Cn1cnc(-c2ccccc2Nc2nc(Nc3ccc(N4CCOCC4)cc3)ncc2Cl)n1,n,33,n,n
CCOC(=O)C1=C(O)/C(=C\c2ccc(F)cc2)N=C1C,n,n,n,n
CCOc1ccccc1C(=O)Nc1ccccc1C(=O)OC,n,53,n,n
CCC(=O)Nc1ccc2oc(-c3cccc(C)c3)nc2c1,n,82.1,n,n
CC(C)c1nnc(C2CCN(C(=O)NCc3cccc4ccccc34)CC2)o1,n,n,2.0,n
C=CCN=c1scc(-c2ccco2)n1/N=C/c1ccc(O)c(O)c1O,n,55,n,n
CCOC(=O)N1CCN(C(=O)c2ccc(Cn3c(=S)[nH]c4ccccc4c3=O)cc2)CC1,n,45,n,n
Cc1ccc(C(=O)n2nc(-c3ccco3)nc2N)cc1,n,n,n,n
CN(C)c1ccc2nc3c(nc2c1)C(=O)c1ccccc1C3=O,n,n,n,n
O=C(Nc1nccs1)c1cccc(C(=O)Nc2nccs2)c1,n,n,n,n
Cc1ccc([N+](=O)[O-])cc1NC(=O)c1c(-c2c(Cl)cccc2Cl)noc1C,n,n,n,n
COc1cc(C2C(C#N)=C(N)Oc3ccc4ccccc4c32)cc(OC)c1OC (centres undefined),n,48,n,n
COc1cccc(-c2ccc3nnc(SCC(=O)N4CCN(c5ccccc5)CC4)n3n2)c1,n,32.8,n,n
NS(=O)(=O)c1ccc(CCNC(=O)c2ccc(C#CC3(O)CCCCC3)cc2)cc1,n,44.7,n,n
COc1ccc(C2Nc3ccccc3C(=O)N2c2ccc(F)cc2)cc1COc1ccc(Cl)cc1 (centres undefined),n,n,n,n
COc1ccc(/C=N\n2nnc3ccccc32)cc1,n,85,n,n
CC(CO)Nc1c2ccccc2nc2ccccc12 (centres undefined),n,38,n,n
CC(=O)NC(=S)Nc1ccc(S(=O)(=O)N(C)Cc2ccccc2)cc1,n,n,n,n
COc1ccccc1Cn1ccn(CC(N)=O)c(=O)c1=O,n,n,n,n
Cc1ccc2c(c1)N(CC(=O)N1CCC3(CC1)OCCO3)C(=O)CO2,n,n,n,n
CCCc1cc(N2CCN(c3ccc(C(C)=O)cc3)CC2)n2cnnc2n1,n,42,n,n
SMILES,MITF primary,TEAD-YAP block,FBW7 activator,GPR151 activ
CN=c1scc(-c2cccs2)n1/N=C/c1ccccc1O,n,95,n,n
CC(C)(C)n1nc2c(c1NC(=O)c1cc([N+](=O)[O-])ccc1Cl)CSC2,n,89,n,n
Cc1nc2ccccc2c2nn(CC(=O)N3C(C)CCCC3C)c(=O)n12 (centres undefined),n,n,n,n
Cc1cc(S(=O)(=O)O)c(C(C)C)cc1N,n,n,4.1,n
COc1ccccc1C1CN(CC(=O)N(C)C(C)c2nccs2)Cc2ccccc2O1 (centres undefined),n,n,n,n
COc1cc(CCC(=O)Nc2nnc(C)s2)cc(OC)c1OC,n,55,n,n
COc1cc(Nc2cc(Nc3cccc(N(C)C)c3)ncn2)cc(OC)c1OC,n,40,n,n
CCN(CC)c1ccc(C2CC(c3ccc(C)cc3)=NN2C(=O)CCC(=O)O)cc1 (centres undefined),n,46,n,n
Cc1ccc(S(=O)(=O)/N=C2/C=C(ON=C3C=CC(=O)C=C3)C(=O)c3ccccc32)cc1,n,45.4,n,n
Cc1cccc(Cn2cc(SCC(=O)NCc3ccco3)c3ccccc32)c1,n,36,n,n
O=C(NCCc1ccccc1)c1ccc(OC2CCN(C(=O)C3=CCCC3)CC2)cc1,n,65,n,n
CCCOc1ccc(-c2cn3ccccc3n2)cc1,n,79,n,n
COc1cc(/C=C2/C(=O)Nc3ccccc32)cc(OC)c1O,n,n,n,n
CN(Cc1cc([N+](=O)[O-])c2cccnc2c1O)C1CCCCC1,114,n,n,n
Cc1cc2nc3s/c(=C/c4ccc(-c5cccc(Cl)c5)o4)c(=O)n3c2cc1C,n,n,n,n
CCC(C)c1ccccc1OCCN1CCNCC1 (centres undefined),n,n,n,n
O=C(N/N=C/C=C/c1ccc([N+](=O)[O-])o1)c1cccc(O)c1,n,n,n,n
CS(=O)(=O)Nc1ccc(-c2csc(-c3ccccc3)n2)cc1,n,n,n,n
CCC(=O)Nc1cc(C2CC2)nn1-c1nc(-c2ccccc2)cc(=O)[nH]1,n,n,2.2,n
CCOc1ccccc1N1CC(C(=O)Nc2ccc(Br)cc2C)CC1=O (centres undefined),n,n,n,n
COc1ccc(CN2CCN(c3ccccn3)CC2)cc1O,n,n,n,n
N[C@H](Cc1ccc(Cl)cc1)c1nc2ccc(-c3cn[nH]c3)cc2c(=O)[nH]1,n,94,n,n
Cc1cc(Nc2ccc(F)cc2F)n2nc(C)nc2n1,n,n,n,n
CN1CCN(c2cc(-c3ccncc3)nc(-c3ccncc3)n2)CC1,n,38,n,n
COc1cccc(CN(C)CCN(C)C)c1O,n,n,n,n
SMILES,MITF primary,TEAD-YAP block,FBW7 activator,GPR151 activ
Cc1ccc(-c2cn3ccccc3n2)cc1C,n,58.9,n,n
Cc1cc(NC(=O)CSc2nc3ccccc3c(=O)n2C2CC2)no1,n,n,n,n
COc1ccc(C(=O)Nn2c(SCC(=O)c3ccccc3)nc3ccccc3c2=O)cc1,n,69.9,n,n
Cc1ccc2oc(=O)c3cnn(CC(=O)N4CCN(c5ccc([N+](=O)[O-])cc5)CC4)c3c2c1,n,n,n,n
Cc1cc(N2CCN(c3nc4ccccc4s3)CC2)n2ncnc2n1,n,50.8,n,n
O=C(N/N=C/c1ccc(O)cc1O)c1nn(Cc2ccccc2)c(=O)c2ccccc12,n,64.2,n,n
COc1ccc(/C=N/NC(=O)c2[nH]nc3c2CCc2ccccc2-3)cc1OC,n,46,n,n
CCc1cc(-c2onc(C)c2-c2ccc(OC)cc2)c(O)cc1OC,n,45.0,n,n
O=C(c1ccccc1)N1CCN(C(=O)c2nn3c(C(F)(F)F)cc(-c4ccc(Br)cc4)nc3c2Cl)CC1,n,n,n,n
C/C(=N\NC(=O)c1n[nH]c2c1CCCC2)c1ccc(O)cc1,n,n,n,n
COc1cccc(C(=O)NNC(=O)Cc2ccc(-c3ccccc3)cc2)c1,n,62.4,n,n
COc1ccccc1NS(=O)(=O)c1ccc2oc(=O)ccc2c1,n,n,n,n
COc1cc(C2CC(=O)Nc3cc4c(cc32)OCO4)c(Br)c(OC)c1OC (centres undefined),n,51,n,n
CC(C)CCOC(=O)c1ccc(NC(=O)c2ccncc2)cc1,n,n,n,n
COc1ccc(C(=O)N/N=C(\C)CC(=O)NCc2ccco2)cc1OC,n,35.1,n,n
